Measurements from PubChem BioAssay (Tox21).
Results filed as inconclusive are left out. Activity calls are given as the source filed them. Unless noted, the call rests on the fitted dose curve.

Columns and labels:
[1] = Nuclear factor erythroid 2-related factor 2/antioxidant responsive element (Nrf2/ARE) small molecule agonists: qHTS cell viability counter screen in human keratinocytes (AID 1919968; active means well fitted curve in the direction sought with a large enough effect in the repeat runs; an effect the other way counts as inactive or inconclusive; further: nearly all actives have a fitted effect of over 55% in size; further: potency means the concentration at half of the fitted maximal effect)
Method in brief: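 KeratinoSens cells (HaCaT keratinocytes stably carrying an ARE-luciferase reporter) were seeded at 1,500 cells/well and rested 5 h at 37 C/5% CO2. They were then exposed to compounds in DMSO for 23 h. Viability was read by CellTiter-Fluor fluorescence after 1 h.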

[2] = target: KiSS-1 receptor (Homo sapiens) (UniProt Q969F8); test: Human kisspeptin (KISS1R) small molecule agonists, calcium flux assay in KISS1R-HEK293 cells (AID 1920064; active means well fitted curve in the direction sought with a large enough effect in the repeat runs; an effect the other way counts as inactive or inconclusive)
Method in brief: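 HEK293 cells stably expressing human KISS1R were plated 18 h at 37 °C, loaded with calcium dye for 1 h at 37 °C, then given compound by pin tool. Fluorescence (Ex/Em 480/540) was read kinetically for 3 min.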

[3] = G protein-coupled receptor (GPCR) small molecule agonists, calcium flux assay: HEK293 wild type cell line counter screen (AID 1920065)
Method in brief: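 Cells were plated and cultured 18 h at 37 C/5% CO2, then loaded with calcium dye for 1 h at 37 C. Compounds in DMSO were pin-transferred in agonist mode, and fluorescence (Ex/Em 480/540) was read kinetically for 3 min at 1 s intervals.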

[4] = p53 small molecule agonists, cell-based qHTS assay with human liver microsomes (AID 1963577);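 further: p53 response element beta-lactamase reporter cells with liver microsomes plus NADPH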
Method in brief: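 Reporter activation was measured by LiveBLAzer fluorescence intensity in p53RE-bla cells, which had been exposed to compounds for 16 h at 37 C alongside 0.5 mg/mL human liver microsomes and 0.5 mg/mL NADPH (final concentrations).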

[5] = p53 small molecule agonists, cell-based qHTS assay with rat liver microsomes (AID 1963578)
Method in brief: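 Compound in DMSO added to p53RE-bla cells 5 h post-plating; rat microsomes/NADPH 0.5 mg/mL final; 16 h, 37 C; LiveBLAzer 2 h RT.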

[6] = p53 small molecule agonists, cell-based qHTS assay with rat liver microsomes: qHTS cell viability counter screen (AID 1963580); further: nearly all actives have a fitted effect of over 45% in size
Method in brief: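 HCT-116 p53RE-bla, 4,000 cells/well, 5 h pre-incubation; cpd + rat liver microsomes 0.5 mg/mL + NADPH 0.5 mg/mL (final); 16 h, 37 C; CellTiter-Glo, 30 min RT; luminescence.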

[7] = p53 small molecule agonists, cell-based qHTS assay: qHTS cell viability counter screen (AID 1963581); further: nearly all actives have a fitted effect of over 45% in size
Method in brief: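 p53RE-bla HCT-116 cells were exposed to compounds for 16 h at 37 C; after the beta-lactamase FRET read in the same wells, CellTiter-Glo was added and luminescence (intracellular ATP) read after 30 min at room temperature.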

[8] = p53 small molecule agonists, cell-based qHTS assay (AID 1963582; active means well fitted activation curve with a large enough effect in the signal ratio in the repeat runs, not every such curve was filed as active; the % refers to the signal ratio)
Method in brief: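 p53RE-bla beta-lactamase reporter cells rested 5 h at 37 C/5% CO2, then received compounds in DMSO by pin transfer and were incubated 16 h at 37 C. LiveBLAzer B/G FRET substrate was loaded for 2 h at room temperature before fluorescence reading.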

[9] = target: 5-hydroxytryptamine receptor 2A (Homo sapiens) (UniProt P28223); test: 5-hydroxytryptamine receptor 2A (HTR2A) small molecule agonists, cell-based qHTS assay (AID 1963587); further: nearly all actives have a fitted effect of over 30% in size
Method in brief: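 Kinetic calcium-flux fluorescence (2 min, 1 sec intervals) after compound addition in agonist mode. HTR2A-CHO cells were cultured 18 h, then dye-loaded 1 h at 37 C.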

[10] = target: Muscarinic acetylcholine receptor M1 (Homo sapiens) (UniProt P11229); test: Cholinergic receptor muscarinic 1 (CHRM1) small molecule antagonists, cell-based qHTS assay (AID 1963588); further: nearly all actives have a fitted effect of over 40% in size
Method in brief: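 CHRM1-CHO calcium-flux assay, antagonist mode. Cells were seeded 18 h, dye-loaded 1 h at 37 C and given compound for 5 min at RT, then acetylcholine was added at 50nM. FDSS fluorescence was read 3 min; 15 concentrations, three runs.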

[11] = target: Muscarinic acetylcholine receptor M1 (Homo sapiens) (UniProt P11229); test: Cholinergic receptor muscarinic 1 (CHRM1) small molecule agonists, cell-based qHTS assay (AID 1963589); further: nearly all actives have a fitted effect of over 35% in size
Method in brief: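 CHO cells stably expressing human CHRM1, seeded 18 h at 37 C/5% CO2, dye-loaded 1 h at 37 C, then given compound in agonist mode; intracellular calcium fluorescence read kinetically at 1 s intervals. Fifteen concentrations, three independent runs.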

[12] = cAMP Responsive Elements (CRE) small molecule agonists, cell-based qHTS assay (AID 1963590)
Method in brief: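 CRE-bla HEK 293T cells in DMEM with 10% dialyzed FBS, NEAA, pyruvate and 25 mM HEPES were plated 18 h at 37 C/5% CO2, then exposed to compounds in DMSO for 3 h before LiveBLAzer B/G FRET substrate addition.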

[13] = cAMP Responsive Elements (CRE) small molecule antagonists, cell-based qHTS assay (AID 1963591; active means well fitted inhibition curve with a large enough effect in the signal ratio in the repeat runs, not every such curve was filed as active; the % refers to the signal ratio)
Method in brief: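 CRE-bla HEK293T cells were plated 18 h at 37 °C/5% CO2, pinned with compound in DMSO, then stimulated with NKH477 at 0.25 uM final for 3 h. LiveBLAzer B/G FRET substrate was added and plates incubated 2 h at room temperature.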

[14] = target: Beta-2 adrenergic receptor (Homo sapiens) (UniProt P07550); test: Adrenergic beta2 receptor (ADRB2) small molecule antagonists, cell-based qHTS assay (AID 1963592); further: series mostly up to about 92 µM; nearly all actives have a fitted effect of over 50% in size
Method in brief: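 Cells (CHO, stable ADRB2 overexpression) incubated 18-20hr at 37C; compounds added from DMSO; agonist mix (1nM isoproterenol, 100uM IBMX, 25uM Ro-20-1724) added; 0.5hr RT; d2-cAMP and anti-cAMP-cryptate added; 1hr RT; 665/615 nm read.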

[15] = target: D(2) dopamine receptor (Homo sapiens) (UniProt P14416); test: Dopamine D2 receptor (DRD2) small molecule agonists, cell-based qHTS assay (AID 1963594); further: nearly all actives have a fitted effect of over 35% in size
Method in brief: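 cAMP accumulation in DRD2-HEK293 cells measured by HTRF after 1 h detection; compounds added 10 min before NKH477 (200nM […]) forskolin-analogue stimulation, 30 min at room temperature, with Ro20-1724 present at 0.1 mM final.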

[16] = target: D(2) dopamine receptor (Homo sapiens) (UniProt P14416); test: Dopamine D2 receptor (DRD2) small molecule antagonists, cell-based qHTS assay (AID 1963595; active means well fitted inhibition curve with a large enough effect in the signal ratio in the repeat runs, with a control signal flat; the % refers to the signal ratio)
Method in brief: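 Antagonism was scored as restored cAMP in HEK293-DRD2 cells. These cells were stimulated with 200 nM NKH477 and 12 nM quinpirole for 30 min at room temperature, in the presence of 0.1 mM Ro20-1724.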

[17] = p53 small molecule agonists, cell-based qHTS assay with human liver microsomes: qHTS cell viability counter screen (AID 1963579); further: nearly all actives have a fitted effect of over 45% in size
Method in brief: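 HLM-supplemented (0.5 mg/mL final) and NADPH-supplemented (0.5 mg/mL final) p53RE-bla cultures, 4,000 cells per well, were dosed with compounds in DMSO for 16 h at 37 C; luminescent ATP detection (CellTiter-Glo, 30 min, room temperature) quantified surviving cells.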

[18] = target: 5-hydroxytryptamine receptor 2A (Homo sapiens) (UniProt P28223); test: 5-hydroxytryptamine receptor 2A (HTR2A) small molecule antagonists, cell-based qHTS assay (AID 1963586); further: nearly all actives have a fitted effect of over 45% in size
Method in brief: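 Antagonist-mode intracellular calcium assay: DOI (4 nM) added after 5 min compound pre-incubation at room temperature to dye-loaded HTR2A-CHO cells. Fluorescence followed for 3 min, sampled every second.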

[19] = target: Beta-2 adrenergic receptor (Homo sapiens) (UniProt P07550); test: Adrenergic beta2 receptor (ADRB2) small molecule agonists, cell-based qHTS assay (AID 1963593);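 further: CHO cells stably overexpressing human ADRB2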
Method in brief: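 CHO cells stably over-expressing ADRB2 were plated overnight at 37C, then dosed with compounds plus a stimulation mix containing 100uM IBMX and 25uM Ro-20-1724 for 0.5hr at room temperature. cAMP was measured by HTRF competition, 1hr.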
On the % scale 0 is the no-effect control and ±100 the full control effect.

Sequence of Beta-2 adrenergic receptor (Homo sapiens) (P07550 whole entry, looked up): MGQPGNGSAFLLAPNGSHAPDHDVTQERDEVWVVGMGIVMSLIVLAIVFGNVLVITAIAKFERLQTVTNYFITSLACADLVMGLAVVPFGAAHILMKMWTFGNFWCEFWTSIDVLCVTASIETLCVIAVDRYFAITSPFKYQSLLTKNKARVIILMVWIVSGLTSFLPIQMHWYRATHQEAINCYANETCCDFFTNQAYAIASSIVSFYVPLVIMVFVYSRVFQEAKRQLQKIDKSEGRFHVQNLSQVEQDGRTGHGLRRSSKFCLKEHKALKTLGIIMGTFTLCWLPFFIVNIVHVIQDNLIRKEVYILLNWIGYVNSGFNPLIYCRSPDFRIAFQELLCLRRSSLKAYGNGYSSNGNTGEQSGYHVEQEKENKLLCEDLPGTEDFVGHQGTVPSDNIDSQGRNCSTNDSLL
Sequence of Muscarinic acetylcholine receptor M1 (Homo sapiens) (P11229 whole entry, looked up): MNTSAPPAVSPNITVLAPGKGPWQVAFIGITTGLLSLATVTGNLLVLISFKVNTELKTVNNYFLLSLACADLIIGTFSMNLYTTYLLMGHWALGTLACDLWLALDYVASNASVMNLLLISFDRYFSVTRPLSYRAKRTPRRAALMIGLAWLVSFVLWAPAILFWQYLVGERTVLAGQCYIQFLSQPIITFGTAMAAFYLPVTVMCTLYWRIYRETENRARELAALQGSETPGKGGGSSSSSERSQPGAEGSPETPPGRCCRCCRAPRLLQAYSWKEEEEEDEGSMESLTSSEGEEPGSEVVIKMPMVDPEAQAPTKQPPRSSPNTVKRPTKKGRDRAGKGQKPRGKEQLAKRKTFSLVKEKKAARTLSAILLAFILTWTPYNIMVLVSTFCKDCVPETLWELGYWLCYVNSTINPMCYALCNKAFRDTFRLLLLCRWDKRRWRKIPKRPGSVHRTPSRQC
Sequence of KiSS-1 receptor (Homo sapiens) (Q969F8 whole entry, looked up): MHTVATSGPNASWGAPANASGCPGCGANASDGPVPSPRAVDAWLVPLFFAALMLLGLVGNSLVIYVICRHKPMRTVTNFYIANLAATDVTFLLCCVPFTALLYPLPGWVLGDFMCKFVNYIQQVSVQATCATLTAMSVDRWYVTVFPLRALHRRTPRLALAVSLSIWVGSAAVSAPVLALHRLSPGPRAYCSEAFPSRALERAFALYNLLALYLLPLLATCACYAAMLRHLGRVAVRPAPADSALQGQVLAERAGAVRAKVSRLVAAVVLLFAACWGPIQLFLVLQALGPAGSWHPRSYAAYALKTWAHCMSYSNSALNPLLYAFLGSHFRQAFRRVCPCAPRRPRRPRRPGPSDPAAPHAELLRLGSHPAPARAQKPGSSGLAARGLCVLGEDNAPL
Sequence of D(2) dopamine receptor (Homo sapiens) (P14416 whole entry, looked up): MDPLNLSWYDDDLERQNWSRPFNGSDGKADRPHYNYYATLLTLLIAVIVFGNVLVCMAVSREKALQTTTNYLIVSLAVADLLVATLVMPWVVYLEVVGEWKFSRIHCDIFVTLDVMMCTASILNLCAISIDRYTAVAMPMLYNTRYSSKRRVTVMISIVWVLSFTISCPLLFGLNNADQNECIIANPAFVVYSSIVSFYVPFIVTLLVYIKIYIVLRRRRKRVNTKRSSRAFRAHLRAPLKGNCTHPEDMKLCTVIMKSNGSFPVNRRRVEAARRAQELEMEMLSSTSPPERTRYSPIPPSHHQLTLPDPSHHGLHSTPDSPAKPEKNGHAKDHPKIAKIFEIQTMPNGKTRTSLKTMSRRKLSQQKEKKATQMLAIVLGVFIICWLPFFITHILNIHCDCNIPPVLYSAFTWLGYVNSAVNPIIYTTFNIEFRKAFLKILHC
Sequence of 5-hydroxytryptamine receptor 2A (Homo sapiens) (P28223 whole entry, looked up): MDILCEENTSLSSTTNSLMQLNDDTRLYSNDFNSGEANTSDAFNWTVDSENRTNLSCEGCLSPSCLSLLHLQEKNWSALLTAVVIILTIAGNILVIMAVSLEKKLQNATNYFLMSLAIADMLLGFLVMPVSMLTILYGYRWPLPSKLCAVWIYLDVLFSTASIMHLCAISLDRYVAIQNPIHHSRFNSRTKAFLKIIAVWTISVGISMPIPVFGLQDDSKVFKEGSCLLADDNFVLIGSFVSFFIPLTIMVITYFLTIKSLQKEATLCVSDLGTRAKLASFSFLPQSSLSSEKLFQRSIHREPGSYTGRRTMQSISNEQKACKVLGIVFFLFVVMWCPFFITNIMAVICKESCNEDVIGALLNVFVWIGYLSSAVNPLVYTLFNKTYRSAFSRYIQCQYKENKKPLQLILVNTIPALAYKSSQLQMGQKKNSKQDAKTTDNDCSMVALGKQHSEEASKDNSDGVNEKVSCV

OC[C@@H](O)[C@@H](O)CO
inactive: Potency [1] | outcome [2] | outcome [3] | Potency [4] | Potency [5] | Potency [6] | Potency [7] | Potency [8] | Potency [9] | Potency [10] | Potency [11] | Potency [12] | Potency [13] | Potency [14] | Potency [15] | Potency [16]

CCC1CO1 (configuration not stated)
inactive: Potency [1] | outcome [2] | Potency [4] | Potency [5] | Potency [17] | Potency [6] | Potency [7] | Potency [8] | Potency [18] | Potency [10] | Potency [11] | Potency [13] | Potency [14] | Potency [15] | Potency [16]

O=c1[nH]sc2cc(Cl)ccc12
inactive: outcome [2] | Potency [4] | Potency [5] | Potency [6] | Potency [7] | Potency [18] | Potency [9] | Potency [10] | Potency [11] | Potency [19] | Potency [15] | Potency [16]
active: Potency [1] 18.8 µM

CC(C)c1ccc(C(=O)N=C(N)N)cc1S(C)(=O)=O
inactive: Potency [1] | outcome [2] | outcome [3] | Potency [5] | Potency [17] | Potency [6] | Potency [7] | Potency [18] | Potency [9] | Potency [10] | Potency [11] | Potency [12] | Potency [14] | Potency [19]

O=C(O)Cn1c(C(=O)Nc2nc(-c3ccccc3Cl)cs2)cc2ccccc21
inactive: Potency [1] | outcome [2] | outcome [3] | Potency [5] | Potency [17] | Potency [6] | Potency [18] | Potency [9] | Potency [10] | Potency [11] | Potency [14] | Potency [16]

CCCCCCCCCCCCCCBr
inactive: Potency [1] | outcome [3] | Potency [4] | Potency [5] | Potency [17] | Potency [6] | Potency [8] | Potency [18] | Potency [9] | Potency [10] | Potency [11] | Potency [12] | Potency [13] | Potency [14] | Potency [19] | Potency [15] | Potency [16]

CC(C)C[C@@H](N)C(=O)O
inactive: activity change, negative = cytotoxicity [1] 2.62% [at 19 µM] | activation [2] -0.242% [at 15.8 µM] | activation [3] -0.27% [at 11.8 µM] | activation [4] -1.67% [at 13.5 µM] | activation [5] -1.65% [at 13.6 µM] | activity change, negative = cytotoxicity [7] -2.8% [at 13.5 µM] | activation [8] -0.189% [at 13.5 µM] | activation [9] 2.38% [at 15.9 µM] | activity, negative = inhibition [10] 0.917% [at 12.6 µM] | activation [11] 10.1% [at 15.8 µM] | activation [12] 0.0359% [at 19 µM] | activity change, negative = inhibition [13] -5.02% [at 18.9 µM] | activity change, negative = inhibition [14] 9.37% [at 19 µM] | Potency [19] | activation [15] 5.36% [at 19 µM] | activity change, negative = inhibition [16] 4.57% [at 18.9 µM]

COc1ccccc1N1CCN(CC(O)COc2cc(OC)c(OC)c(OC)c2)CC1 (configuration not stated)
inactive: Potency [1] | outcome [2] | outcome [3] | Potency [5] | Potency [17] | Potency [6] | Potency [7] | Potency [8] | Potency [9] | Potency [10] | Potency [11] | Potency [12] | Potency [13] | Potency [14] | Potency [16]

Cc1cccc(C)c1C
inactive: Potency [1] | outcome [2] | Potency [4] | Potency [5] | Potency [17] | Potency [6] | Potency [7] | Potency [8] | Potency [9] | Potency [11] | Potency [12] | Potency [13] | Potency [15] | Potency [16]
